GSIS activator = GLuc luminescence reporter in INS-1E cells, primary screen for activators of glucose-dependent secretion of insulin | INS-1E GLuc reporter insulin secretion, 2-3 h | activation, % at 16.6 µM | 370,000 compounds, 0.61% hits | AID 743287, 2014;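 active means lowest replicate activation of at least 40%, so every replicate reaches that level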
CaV13 FRET inh = Primary screen for inhibitors of IQ motif and Ca2+-dependent inactivation inhibitor domain binding in CACNA1D, Förster resonance energy transfer in living cells, … | inhibition, % at 12.3 µM | AID 743397 | 340,000 compounds, 0.098% hits | HEK cells, CFP/YFP FRET ICDI-IQ, plate reader, 10 min; percent FRET-ratio fall versus neutral wells;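 active means mean replicate inhibition of at least 30% and at least 1% of replicates passing that level; inconclusive means only one of the two criteria is met; inactive means neither criterion is met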
PGC1a acetyl inh = inhibitors of PGC1a acetylation signal, primary screen, cell-based, U2OS, AlphaScreen, inhibitor mode; 350,000 compounds, 0.17% hits; AlphaScreen anti-acetyl-lysine; with virally co-expressed GCN5 acetyltransferase; inhibition, % at 15.6 µM;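 active means every replicate shows inhibition of at least 40%; inconclusive means mean inhibition at least 40% but some replicate below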
rRNA inh HTS = reduced GFP signal of wild-type E. coli, primary screen, bacterial rRNA inhibitor project, GFP/RFP fluorescence, OD600, single point; E. coli WT GFP vs humanized-ribosome RFP mutants, 24 h; hits give low values; DMSO median 0, no signal -100; GFP signal change (wild-type ribosome), % (concentration not given with the values); 350,000 compounds, 1.6% hits;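 active means significant combined selectivity score with lowered wild-type GFP, culture density cut under 30%, mutant RFP and density less affected; inactive means any of these conditions unmet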
DENV2 CPE rescue = inhibitors of DENV2 cytopathic effect, primary screen, cell-based, plate reader, single concentration; 350,000 compounds, 1.7% hits; CPE inhibition, % at 9.99 µM; DENV2-infected cells, cytopathic effect rescue; in the data active means CPE inhibition above about 20%, passing the limit was not always enough; inconclusive means no clear call, values can overlap the other calls; tested in BHK-21 cells
ERAP1 HTS inh = human ERAP1 aminopeptidase inhibitors, primary screen, biochemical, single point, plate reader; Endoplasmic reticulum aminopeptidase 1 (Homo sapiens), Q9NZ08; recombinant ERAP1, Leu-AMC fluorescence, 60 min; inhibition, % at 10.7 µM; 340,000 compounds, 0.15% hits; AID 652197, 2013;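 active means mean replicate inhibition of at least 30%, or all replicates individually reaching that 30% level; inactive means mean below 30% and not every replicate reaching it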
Target sequence (Q9NZ08 whole entry, looked up): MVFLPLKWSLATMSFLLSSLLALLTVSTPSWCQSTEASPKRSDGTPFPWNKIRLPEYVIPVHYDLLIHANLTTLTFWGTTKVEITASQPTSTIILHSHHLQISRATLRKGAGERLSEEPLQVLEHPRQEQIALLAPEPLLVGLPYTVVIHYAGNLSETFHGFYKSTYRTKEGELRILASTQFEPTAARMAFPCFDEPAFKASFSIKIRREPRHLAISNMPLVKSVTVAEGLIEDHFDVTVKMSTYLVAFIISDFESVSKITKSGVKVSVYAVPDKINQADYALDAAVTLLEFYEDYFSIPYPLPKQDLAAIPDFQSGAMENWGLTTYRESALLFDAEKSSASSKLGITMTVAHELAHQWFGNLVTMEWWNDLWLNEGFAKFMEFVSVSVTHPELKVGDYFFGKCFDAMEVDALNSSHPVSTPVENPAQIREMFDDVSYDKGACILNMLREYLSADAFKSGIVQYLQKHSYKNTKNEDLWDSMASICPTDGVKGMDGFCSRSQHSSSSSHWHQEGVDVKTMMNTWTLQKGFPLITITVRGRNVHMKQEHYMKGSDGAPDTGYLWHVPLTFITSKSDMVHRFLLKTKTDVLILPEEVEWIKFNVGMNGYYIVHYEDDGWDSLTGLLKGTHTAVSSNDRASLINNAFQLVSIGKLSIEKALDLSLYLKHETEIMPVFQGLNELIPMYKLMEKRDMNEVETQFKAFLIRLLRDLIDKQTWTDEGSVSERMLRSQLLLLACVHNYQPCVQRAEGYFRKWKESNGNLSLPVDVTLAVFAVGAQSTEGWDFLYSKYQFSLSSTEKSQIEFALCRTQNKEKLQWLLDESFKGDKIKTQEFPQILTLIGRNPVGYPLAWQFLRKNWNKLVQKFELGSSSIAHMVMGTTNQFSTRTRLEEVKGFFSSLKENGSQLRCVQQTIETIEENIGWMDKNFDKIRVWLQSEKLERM
Each line names hits and unclear results; the compound was inactive in the other large screens. Rows were chosen to be rich in hits. Some 3.2% of all compounds tested hit in one or more screens of this group.

COc1ccc(OCCCC(=O)OCC(=O)Nc2c(C)nn(-c3ccccc3)c2C)cc1	PGC1a acetyl inh 85.2
Cc1nc2ccccc2cc1C(=O)NCc1ccco1	none (no result: GSIS activator, rRNA inh HTS, DENV2 CPE rescue, ERAP1 HTS inh)
Cc1noc(C)c1-c1ccc(C(=O)NCCc2ccccc2)c2occc12	CaV13 FRET inh 40.4
C[C@H](CO)N1C[C@H](C)[C@H](CN(C)S(C)(=O)=O)Oc2ccc(NC(=O)CCN3CCOCC3)cc2CC1=O	none (no result: CaV13 FRET inh)
CC(C)NC(=O)N(C)C[C@@H]1Oc2ncc(C#Cc3ccc(F)cc3)cc2C(=O)N([C@@H](C)CO)C[C@H]1C	DENV2 CPE rescue 25 (no result: CaV13 FRET inh)
CCC(=O)Nc1nnc(-c2cccs2)s1	none
O=C(Nc1nnc(-c2ccccn2)o1)c1cccc(Br)c1	none (no result: rRNA inh HTS, DENV2 CPE rescue, ERAP1 HTS inh)
COc1cc(/C=C/C(=O)OCC(=O)N2CCCc3ccccc32)ccc1OCC#N	rRNA inh HTS -24
C[C@@H](NC(=O)[C@@H]1[C@@H](CO)[C@@H]2Cn3c(ccc(-c4cccnc4)c3=O)[C@@H]2N1C)c1ccccc1	none (no result: CaV13 FRET inh, PGC1a acetyl inh)
O=C(c1cccnc1)N1C[C@@H]2[C@H](c3ccccc31)[C@H](CO)N2C(=O)C1CCCCC1	none (no result: CaV13 FRET inh)
CCCc1cn(CC[C@H]2CC[C@@H](NC(=O)Nc3ccccc3F)[C@H](CO)O2)nn1	none (no result: CaV13 FRET inh)
OC[C@@H]1[C@H](c2ccccc2)C2(CN(Cc3nccs3)C2)N1Cc1cccnc1	none (no result: CaV13 FRET inh)
CCN(C[C@@H]1N[C@@H](CO)[C@@H]1c1ccccc1)C(=O)c1ccncc1	DENV2 CPE rescue 22 (no result: CaV13 FRET inh)
C[C@@H]1CN([C@@H](C)CO)C(=O)Cc2cc(NC(=O)Nc3cccc4ccccc34)ccc2O[C@H]1CN(C)C(=O)NC1CCCCC1	DENV2 CPE rescue 25.2 (no result: CaV13 FRET inh)
C[n+]1c2n(c3ccccc31)N=C(c1cc(C(C)(C)C)c(O)c(C(C)(C)C)c1)CS2	GSIS activator 301.2
COc1ccc(NC(=O)N2CCCCN3[C@H](C2)[C@H](c2ccc(-c4ccccc4C)cc2)[C@@H]3CO)cc1	DENV2 CPE rescue 27 (no result: CaV13 FRET inh)
Cc1cc(C(=O)N2CCC(Cc3ccccc3)CC2)ccc1[N+](=O)[O-]	rRNA inh HTS -31.0
CCOC(=O)C1=CCN(S(=O)(=O)c2ccc(Cl)cc2)C1c1cccc(Cl)c1 (stereo not drawn)	none (no result: PGC1a acetyl inh)
CC1=C(C#N)C(=O)NC(=O)/C1=C\c1ccc(-c2cc(C)c(C)cc2[N+](=O)[O-])o1	rRNA inh HTS -34
C/C=C/c1ccccc1[C@H]1[C@@H](C#N)N(C(=O)CN2CCOCC2)[C@@H]1CO	DENV2 CPE rescue 39 (no result: CaV13 FRET inh)
Cc1ccc(S(=O)(=O)Nc2ccc3c(c2)C(=O)N([C@@H](C)CO)C[C@H](C)[C@H](CN(C)S(=O)(=O)c2cccs2)O3)cc1	none (no result: CaV13 FRET inh)
CCOC(=O)Cn1c(COc2ccccc2OC)[n+](C)c2ccccc21	none (no result: GSIS activator, rRNA inh HTS)
O=C(Nc1ccccc1F)N[C@@H]1CC[C@@H](CCNC(=O)C2CCCC2)O[C@H]1CO	DENV2 CPE rescue 39 (no result: CaV13 FRET inh)
C[C@H](CO)N1C[C@H](C)[C@@H](CN(C)S(=O)(=O)c2cn(C)cn2)Oc2ccc(NC(=O)CCCCCC(=O)Nc3ccccc3N)cc2CC1=O	none (no result: CaV13 FRET inh)
CCOc1ccc(NC(=O)CN(C)C(=O)c2ccccc2OCc2c(C)noc2C)cc1OCC	DENV2 CPE rescue 24.6 (no result: PGC1a acetyl inh)
O=C(CCc1c[nH]c2ccccc12)N1CCN(c2ccc(O)cc2)CC1	rRNA inh HTS -29
COc1ccc(C#Cc2ccc([C@H]3[C@@H](CO)N4CCCCN(C(=O)Nc5ccccc5)C[C@@H]34)cc2)cc1	DENV2 CPE rescue 71 (no result: CaV13 FRET inh)
O=C(C[C@@H]1CC[C@@H](NC(=O)CCN2CCCCC2)[C@H](CO)O1)NCc1ccc(Cl)c(Cl)c1	none (no result: CaV13 FRET inh)
CCCN1Cc2cccc(C(=O)NCc3ccccc3OC)c2C1=O	none (no result: GSIS activator, rRNA inh HTS, DENV2 CPE rescue, ERAP1 HTS inh)
C[C@H]1CN([C@@H](C)CO)C(=O)c2cc(NC(=O)Cn3cnnn3)ccc2O[C@H]1CN(C)Cc1ccc(-c2ccccc2)cc1	DENV2 CPE rescue 33 (no result: CaV13 FRET inh)

Screening data deposited in PubChem BioAssay by Broad Institute.
